Experimental data taken from the supplement of paper PMC9925115.
± gives the uncertainty stated by the source.

These compounds were tested on FLX1 (assay: cell viability z-score within plate (CellTiter-Glo), mean of 3 biological replicates; higher = higher viability relative to plate (less growth inhibition)). Settings: 2 µM; time (hr): 120.
Experimental: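 FLX1 fibrolamellar carcinoma cells (DNAJB1-PRKACA fusion), 600 cells/well in 384-well plates, treated with a Selleck kinase inhibitor library (L1200) at 2 uM for 5 days (120 hr); viability by CellTiter-Glo. A z-score was computed within each plate and averaged over three biological replicates.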

First: S=C(NCc1ccc2c(c1)OCO2)N1CCN(c2ncnc3c2oc2ccccc23)CC1 [Amuvatinib (MP-470)]
Second: Nc1ccc(C(=O)Nc2cccc(-c3nc(N4CCOCC4)c4oc5ncccc5c4n3)c2)cn1
The “cell viability z-score within plate” value of the first is lower: -0.826 ± 0.77 for the first, 0.775 ± 0.24 for the second.

`C=CC(=O)Nc1cccc(Oc2nc(Nc3ccc(N4CCN(C)CC4)cc3)ncc2Cl)c1` and `C=CC(=O)Nc1cccc(Nc2nc(Nc3ccc(N4CCN(C(C)=O)CC4)cc3OC)ncc2C(F)(F)F)c1` [Rociletinib (CO-1686, AVL-301)] are within error of each other in “cell viability z-score within plate” value: -0.0359 ± 0.21 for the first, -0.855 ± 0.71 for the second.

Going from `C[C@@H](Oc1cc(-n2cnc3ccc(CN4CCN(C)CC4)cc32)sc1C(N)=O)c1ccccc1C(F)(F)F` to `CO[C@@H](C(=O)N1Cc2[nH]nc(NC(=O)c3ccc(N4CCN(C)CC4)cc3)c2C1)c1ccccc1`, the “cell viability z-score within plate” value falls from 0.737 ± 0.18 to 0.348 ± 0.073.

`COc1ccc(S(=O)(=O)N(CCO)c2ccccc2CN(C)C/C=C/c2ccc(Cl)cc2)cc1` [KN-93 Phosphate] and `Cc1cc(CS(=O)(=O)c2ccccc2)cc(OCc2ccc(CN3CCC[C@@H]3CO)cc2)c1` are within error of each other in “cell viability z-score within plate” value: 0.23 ± 0.54 for the first, 0.378 ± 0.24 for the second.

`Cc1ccc(S(=O)(=O)/C=C/C#N)cc1` and `Cc1cc(C)c(/C=C2\C(=O)Nc3ccccc32)[nH]1` [Semaxanib (SU5416)] are within error of each other in “cell viability z-score within plate” value: 0.177 ± 0.63 for the first, -1.17 ± 0.77 for the second.

`CCn1c(N)c(C(=O)NC)c(=O)c2ccc(C#CC(C)(O)COC)nc21` (stereo not given) and `Cn1cnc2c(F)c(Nc3ccc(Br)cc3F)c(C(=O)NOCCO)cc21` are within error of each other in “cell viability z-score within plate” value: -1.49 ± 1.7 for the first, -0.254 ± 0.15 for the second.

`COc1ccc(-c2nc(N3CCOCC3)c3sc(CN(C)c4ncc(C(=O)NO)cn4)cc3n2)cn1` and `Cc1c(CN2CCN(C(=O)[C@H](C)O)CC2)sc2c(N3CCOCC3)nc(-c3cnc(N)nc3)nc12` [Apitolisib (GDC-0980, RG7422)] are within error of each other in “cell viability z-score within plate” value: -0.258 ± 0.92 for the first, 0.169 ± 0.42 for the second.

First: O=C1NC(=O)/C(=C/c2ccc3c(c2)OC(F)(F)O3)S1
Second: O=C1NCCc2[nH]c(-c3ccncc3)cc21
The “cell viability z-score within plate” value of the first is lower: -0.962 ± 0.62 for the first, 0.309 ± 0.59 for the second.

`CN(C)CCOc1ccc(-c2nc(-c3ccncc3)c(-c3ccc4c(c3)CC/C4=N\O)[nH]2)cc1` and `O=C(Cc1ccc(-c2ccc(OCCN3CCOCC3)cc2)cn1)NCc1ccccc1` are within error of each other in “cell viability z-score within plate” value: 0.259 ± 0.2 for the first, 0.711 ± 0.45 for the second.

First: N#CCNC(=O)c1ccc(-c2ccnc(Nc3ccc(N4CCOCC4)cc3)n2)cc1 [Momelotinib (CYT387)]
Second: Cc1cc(NC(=O)c2cccc(NC(=O)/C=C/CN(C)C)c2)ccc1Nc1nccc(-c2cccnc2)n1
The “cell viability z-score within plate” value of the first is lower: -1.97 ± 1 for the first, 0.657 ± 0.22 for the second.

Going from `O=C(c1ccc(/C=C/c2n[nH]c3ccccc23)cc1)N1CCNCC1` to `Cc1cc([C@@H](C)Nc2ccccc2C(=O)O)c2nc(N3CCOCC3)cc(=O)n2c1`, the “cell viability z-score within plate” value falls from 0.449 ± 0.26 to -2.82 ± 2.

`CO[C@H]1C[C@@H]2CC[C@@H](C)[C@@](O)(O2)C(=O)C(=O)N2CCCC[C@H]2C(=O)O[C@H]([C@H](C)C[C@@H]2CC[C@@H](OCCO)[C@H](OC)C2)CC(=O)[C@H](C)/C=C(\C)[C@@H](O)[C@@H](OC)C(=O)[C@H](C)C[C@H](C)/C=C/C=C/C=C/1C` [Everolimus (RAD001)] and `COc1ccc(-c2ccc3c(N4CCOCC4)nc(N4C[C@@H](C)O[C@@H](C)C4)nc3n2)cc1CO` are within error of each other in “cell viability z-score within plate” value: -0.497 ± 1.1 for the first, 0.495 ± 0.19 for the second.

Going from `Nc1nc(N)c2nc(-c3cccc(O)c3)c(-c3cccc(O)c3)nc2n1` to `Cc1ccc(C(=O)Nc2cccc(C(F)(F)F)c2)cc1Nc1nc(-c2cccnc2)nc2c1cnn2C`, the “cell viability z-score within plate” value falls from 0.649 ± 0.23 to -0.436 ± 0.34.

Compared with `CC(C)CC(=O)Nc1n[nH]c2c1CN(C(=O)C1CCN(C)CC1)C2(C)C`, `C[C@@]1(C(=O)Nc2ccc(F)nc2)CCCN1c1nc(Nc2cc(C3CC3)n[nH]2)c2cccn2n1` is lower in “cell viability z-score within plate” value: 0.0889 ± 0.24 for the first, -1.16 ± 0.41 for the second.

`O=C(NC(NC(=S)Nc1ccc(F)c([N+](=O)[O-])c1)C(Cl)(Cl)Cl)C(c1ccccc1)c1ccccc1` (stereo not given) and `NCC(=O)Nc1ccc(-n2nc(C(F)(F)F)cc2-c2ccc3c(ccc4ccccc43)c2)cc1` are within error of each other in “cell viability z-score within plate” value: 0.309 ± 0.51 for the first, 0.225 ± 0.2 for the second.

`CCCCOc1c(C(=O)c2c(F)cc(C)cc2F)c[nH]c2nncc1-2` and `COc1cc2c(Oc3ccc(NC(=O)C4(C(=O)Nc5ccc(F)cc5)CC4)cc3F)ccnc2cc1OCCCN1CCOCC1` are within error of each other in “cell viability z-score within plate” value: -0.865 ± 0.43 for the first, -0.77 ± 2.3 for the second.

`CC1(COc2ccc3c(c2)ncn3-c2ccc3cccc(N4CCC(N)CC4)c3n2)COC1` and `CN1CCC(COc2cnc(-c3cccc(Cn4nc(-c5cccc(C#N)c5)ccc4=O)c3)nc2)CC1` are within error of each other in “cell viability z-score within plate” value: 0.0444 ± 0.77 for the first, -0.645 ± 0.46 for the second.

`Cn1c(Nc2ccc(C(F)(F)F)cc2)nc2cc(Oc3ccnc(-c4ncc(C(F)(F)F)[nH]4)c3)ccc21` and `Cc1csc(-c2nnc(Nc3ccc(Oc4ncccc4-c4ccnc(N)n4)cc3)c3ccccc23)c1` are within error of each other in “cell viability z-score within plate” value: 0.193 ± 0.26 for the first, -0.507 ± 1.2 for the second.

`COc1c(C)c(C(=O)c2ccc(N)c(C(=O)O)c2)n2ccccc12` and `Cc1[nH]nc2ccc(-c3cncc(OC[C@@H](N)Cc4ccccc4)c3)cc12` are within error of each other in “cell viability z-score within plate” value: 0.661 ± 0.44 for the first, 0.657 ± 0.13 for the second.

`CN(C[C@@H]1COCCO1)S(=O)(=O)Nc1ccc2ccc3ncc(-c4cnn(C)c4)cc3c(=O)c2c1` and `N#C/C(=C(/N)Sc1ccc(N)cc1)c1ccccc1C(F)(F)F` are within error of each other in “cell viability z-score within plate” value: -0.122 ± 0.42 for the first, -0.253 ± 0.36 for the second.
